According to PubChem BioAssay (NCI):
The panel holds about 83,000 compounds, 20% with a hit somewhere; the sample as a whole holds those more often.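 The endpoint reported here, percent growth, reads 100 for growth as untreated, 0 for no net growth and -100 for all cells dead.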 Activity calls are given as the source filed them. How the source made its calls: active means growth percent below 10; inactive means the rest.

system: SK-MEL-28 melanoma; test: NCI-60 one-dose screen, 48 h (100 = growth as untreated, 0 = no growth, -100 = all killed); details: 10 µM

Structure (SMILES)	growth
CC(C)N(CCOc1cccc(-c2nc3sccn3c2-c2ccnc(S(C)(=O)=O)n2)c1)C(C)C	99.3% (inactive)
NC(=O)c1cccc(-n2ccc3cc(NC(=O)Nc4ccc(Cl)c(C(F)(F)F)c4)ccc32)n1	79.4% (inactive)
COc1cccc(-c2nc3sccn3c2-c2cccc(S(C)(=O)=O)c2)c1	112% (inactive)
COc1ccc(Cl)cc1Nc1nc(C(F)(F)F)ccc1C(=O)N/N=C/c1ccc(Cl)cc1	51.2% (inactive)
CCOc1ccccc1/C=N\N=C\c1ccccc1O	112% (inactive)
CN(C)c1ccc(/C=N/NC(=O)c2ccccc2Nc2cccc(C(F)(F)F)c2)cc1	91.2% (inactive)
COc1cc2cc(Oc3ccc(NC(=O)Nc4cccc(C(F)(F)F)c4)cc3)c(C)nc2cc1OC	26.7% (inactive)
O=C(Nc1cc(Cl)cc2c1-c1ccc(Cl)cc1C2O)C(Cl)Cl (stereo unspecified)	84.6% (inactive)
C/C(=N\O)c1ccc(NC(=O)CSc2nnc(-c3ccccc3)n2-c2ccccc2)cc1	97.7% (inactive)
CCN(CC)CCCOc1cccc2c1C(=O)c1cccc(OCCCN(CC)CC)c1C2=O	61.2% (inactive)

system: SK-MEL-2 melanoma; test: as above; details: 10 µM

Structure (SMILES)	growth
Clc1ccc(/C=C2\CCCC3C2=Nc2ccccc2NC3c2ccc(Cl)cc2)cc1 (stereo unspecified)	92.1% (inactive)
CCC(c1ccc(OC)cc1)C(CC)c1ccc(O)c(CN2CCN(C)CC2)c1 (stereo unspecified)	62.2% (inactive)
CC[C@@H](C(=O)[C@H](C)[C@H](O)[C@@H](C)[C@H]1O[C@H]([C@@H](CC)C(=O)N(CC)CC)CC[C@H]1C)C1O[C@]2(C=C[C@@H](O)[C@]3(CC[C@@](C)([C@H]4CC[C@](O)(CC)[C@H](C)O4)O3)O2)[C@H](C)C[C@@H]1C (stereo partly specified)	0.113% (active)
c1ccc(/C(=N\Nc2ccc3ccccc3n2)c2ccccn2)cc1	-9.63% (active)
O=C(NCCCNS(=O)(=O)c1ccc(Cl)cc1)Nc1ccc(-n2cc(-c3ccncc3)c(-c3ccc(Cl)c(O)c3)n2)cc1	43.4% (inactive)
Nc1ncnc2c1ncn2C1(CO)OCC(O)C(O)C1O (stereo unspecified)	93.5% (inactive)
CN(C)CCOc1ccc(-c2nc3sccn3c2-c2ccnc(S(C)(=O)=O)n2)cc1	111% (inactive)
CC[C@H]1OC(=O)[C@H](C)[C@@H](O[C@H]2C[C@@](C)(OC)[C@@H](O)[C@H](C)O2)[C@H](C)[C@@H](O[C@@H]2O[C@H](C)C[C@H](N(C)C)[C@H]2O)[C@](C)(OC)C/C(C)=C2/O[C@@]1(C)C=C2C	-17.3% (active)
COc1cc(/C=C2\CCCC3=C2NC(N)=NC3c2cc(OC)c(OC)c(OC)c2)cc(OC)c1OC (stereo unspecified)	-0.813% (active)
O=[N+]([O-])c1cccc(/C=N/NC(=S)NC23CC4CC(CC(C4)C2)C3)c1	96% (inactive)
CNC(=O)c1cc(Oc2ccc3c(c2)sc2nc(-c4ccc(N)cc4)cn23)ccn1	35.8% (inactive)
COc1ccc2c(c1)OC(N)=C(C#N)C2c1cc(OC)c(OC)c(OC)c1 (stereo unspecified)	27.3% (inactive)
S=C(NCc1ccccc1)NCc1ccccc1	97.9% (inactive)
CC(=O)OC1C=CC(OC(C)=O)O1 (stereo unspecified)	88.9% (inactive)
Cc1ccc(Cl)cc1NC(=O)CCl	86.9% (inactive)
CCC(C)[C@H](NC(C)=O)C(=O)N[C@@H](CCCNC(=N)N)C(=O)N[C@@H](CCCCN)C(=O)N[C@@H](CC1CCC(O)CC1)C(=O)NC(C(=O)N[C@@H](CCSC)C(=O)N[C@@H](CCCNC(=N)N)C(=O)N[C@@]1(C)CCC/C=C\CCC[C@@](C)(C(=O)NC(C(=O)N[C@@H](CCC(=O)O)C(=O)N[C@@H](CC(C)C)C(=O)N[C@H](C(=O)N[C@@H](CCC(=O)O)C(N)=O)C(C)C)[C@@H](C)O)NC(=O)[C@H](CCC(N)=O)NC(=O)[C@H](CC(C)C)NC(=O)[C@H](CC(C)C)NC1=O)[C@@H](C)O (stereo partly specified)	100% (inactive)
COc1cc2cc(Oc3ccc(NC(=O)c4cccc(C(F)(F)F)c4)cc3)c(C)nc2cc1OC	38.8% (inactive)
COC(=O)C1(O)NC(=C(C#N)C#N)C(C#N)=C1C(=O)c1ccc(OC)c(OC)c1 (stereo unspecified)	104% (inactive)
COc1ccc(-c2onc(N)c2-c2cc(OC)c3c(c2)OCO3)cc1	13.6% (inactive)
NC(N)=N/N=C(\c1ccccc1)C(O)c1ccccc1 (stereo unspecified)	101% (inactive)
COc1cc2cc(Oc3ccc(NC(=O)c4ccccc4)cc3)c(C)nc2cc1OC	59.5% (inactive)
